# Compounds with a hit are over-represented: about 8% of the library has one in this group of screens.
# MCF10A rerep – DNA re-replication induction in MCF 10a cells | MCF 10A DNA re-replication, Hoechst nuclear intensity, 48 h | 2.9% of 350,000 active | Potency, µM (top dose mostly 46.1 µM), inactives show top-dose activity, positive = re-replication, actives largely listed as activators; also: % of control where 0% means no effect; nearly all actives have a fitted effect of over 50% in size
# SW480 rerep – inducers of DNA re-replication in SW480 colon cancer cells; 1.8% of 340,000 active; Potency, µM (titrated, usually from 46.1 µM), without a hit: at the highest dose re-replication activation, usual class: activators; SW480 DNA re-replication, Hoechst DNA content imaging, 48 h; AID 624297; also: % of control where 0% means no effect; nearly all actives have a fitted effect of over 55% in size
#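 Image-based read-out: total Hoechst fluorescence of nuclei (405 nm excitation, 500-530 nm emission), with hits raising the fraction of high-intensity nuclei. SW480 colon cells incubated 48 hr with compounds at 37 C.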
# KB-V1 cytotox – KB-V1 MDR subline cytotoxicity. KB-V1 MDR cells viability, CellTiter-Glo, 72 h. Potency, µM (titrated, usually from 46.1 µM), usual class: cytotoxic. 3.4% of 400,000 active. AID 1347076; also: % is scaled to controls: 0 for no effect and ±100 for the full control effect; nearly all actives have a fitted effect of over 60% in size
#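 Cytotoxicity via CellTiter-Glo luminescence after 72 h compound exposure at 37 degrees C. Cells: drug-selected KB-V1 line, DMEM phenol-red free plus 10% FBS. Compounds tested at multiple concentrations; normalized data fitted to concentration-effect curves.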
# HT1080 IDH1KD tx – kills HT-1080 cells with IDH1 knockdown | HT-1080 IDH1 knockdown viability, ATP luminescence, 48 h | Potency, µM (titrated, usually from 46.1 µM), inactives show at the highest dose activity, negative = toxicity, hits mostly cytotoxic | 2% of 360,000 active | AID 686971;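 also: 0% = DMSO wells and -100% = cell-free medium wells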
#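 CellTiter-Glo luminescence after 48 h compound exposure at 37 degrees C of IDH1-knockdown HT-1080 cells in 5% FBS RPMI. %Activity scaled between DMSO wells and cell-free media wells, with curves fitted and assigned curve classes.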
# HT1080NT lethal – kills 2HG-producing HT-1080-NT fibrosarcoma cells. HT-1080-NT fibrosarcoma viability, CellTiter-Glo ATP luminescence, 48 h. Potency, µM (doses to about 46.1 µM), inactives show top-dose activity, negative = less viability, actives largely listed as cytotoxic. 1.6% of 360,000 active. AID 686970;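 also: NT is the 2HG producing partner of a matched IDH1 knockdown line; 0% = DMSO-treated cells and -100% = media-only wells without cells; nearly all actives have a fitted effect of over 55% in size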
#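 Luminescent CellTiter-Glo readout after 48 hours of compound exposure at 37 degrees C defined viability of HT-1080-NT cells. Activity was normalized to DMSO wells and cell-free media wells; concentration-response curves were fitted and assigned curve classes.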
# KB-3-1 cytotox – kills parental KB-3-1 adenocarcinoma cells; KB-3-1 viability, CellTiter-Glo ATP luminescence, 72 h; 1.4% of 400,000 active; Potency, µM (doses to about 46.1 µM), usual class: cytotoxic; also: % is scaled to controls: 0 for no effect and ±100 for the full control effect; nearly all actives have a fitted effect of over 60% in size
#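 KB-3-1 cells, DMEM (no phenol red) + 10% FBS; compound by pin transfer, 72 h, 37 °C. Readout: CellTiter-Glo luminescence after 10 min. Data normalized, curve-fitted.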
# * = called active by the depositor; i = inactive; ? = inconclusive; . = no result shown; ! = repeats disagree. Calls follow the shape of the dose curve; as a rule, active = well fitted curve in the direction sought with a large enough effect; inconclusive = small, poorly fitted or top-dose-only effect, or another doubt; inactive = no such curve, though single readings can be large; an effect the other way counts as inactive or inconclusive. Potency is read from the fitted curve at half-maximal effect.
SMILES,MCF10A rerep,SW480 rerep,KB-V1 cytotox,HT1080 IDH1KD tx,HT1080NT lethal,KB-3-1 cytotox
O=Cc1cc2ccccc2nc1SCc1ccc(Cl)cc1,?,?,?,7.3µM*,5.2µM*,6.5µM*
Cc1nc2ccccc2c(=O)n1CCc1ccccc1,14%,-4%,i,11%,11%,i
CC(=O)N1c2c(cc(Br)cc2S(=O)(=O)NCc2ccccc2Cl)CC1C (stereo unspecified),.,.,i,.,.,i
CC1CCCC(C)N1C(=O)Cn1cc(C#N)c2ccccc21 (stereo unspecified),-3%,-15%,i,1%,1%,i
CSc1ncc(Cl)c(C(=O)Nc2ccccc2C)n1,-1%,0%,i,4%,1%,i
CSc1nnc(NC(=O)c2nc(S(=O)(=O)Cc3cccc(C)c3)ncc2Cl)s1,2.1µM*,21%,?,21µM*,?,16µM*
Cc1ccc(-c2[nH]c3ccccc3c2SCCNC(=O)c2ccc(S(=O)(=O)N3CCOCC3)cc2)cc1,16%,-4%,i,-11%,-11%,i
COc1cc(/C=C(\C#N)c2nc3ccc(C)cc3[nH]2)ccc1OCc1ccc(C)cc1,.,.,i,.,.,i
CCOc1cccc(CN2CCCC(CCC(=O)NCc3ccccc3F)C2)c1O (stereo unspecified),-25%,16µM*,i,1%,2%,i
Nc1nc(=S)ss1,21µM*,?,i,17%,6%,i
CCN(CC)C(=O)CN1C(=O)C2(OCC(C)(C)CO2)c2ccccc21,2%,3%,16µM*,12%,2%,i
CCCCC1(Cc2ccc([N+](=O)[O-])cc2)C(=O)N(c2ccccc2)N(c2ccccc2)C1=O,?,14%,16µM*,?,-19%,?
CCOC(=O)/C=C1\CN(Cc2cc(OC)c(OC)c(OC)c2)S(=O)(=O)c2ccc(C(F)(F)F)cc21,1%,?,?,-6%,0%,?
COc1ccc(C(=O)Nc2nc(-c3cccs3)cs2)cc1,?,-8%,5.8µM*,5%,5%,?
CC1(C2CCC3C4CCC5CC6(CCC5(C)C4C(=O)CC32C)OCCO6)OCCO1 (stereo unspecified),?,0%,i,-2%,0%,i
COc1ccc(CCn2c(C)cc(C(=O)CSc3nnnn3C)c2C)cc1,2%,-4%,i,22%,22%,i
COc1ccc(OC(C)C(=O)Nc2cccc([N+](=O)[O-])c2)cc1 (stereo unspecified),-43%,-149%,16µM*,-2%,-8%,i
O=C(CCN1C(=O)/C(=C/c2ccccc2Cl)SC1=S)N1CCOCC1,23µM*,?,.,13%,6%,.
CC1Cc2ccccc2N1C(=O)CNc1cccc(S(=O)(=O)N2CCCC2)c1 (stereo unspecified),?,?,?,-1%,-1%,i
CSc1ccc(CNC(=O)C2CCCN(S(=O)(=O)N(C)c3ccc(F)cc3)C2)cc1 (stereo unspecified),.,.,i,.,.,16µM*
CCOc1ccc(CCNc2ncnc3onc(-c4ccc(Cl)cc4)c23)cc1OCC,.,.,i,.,.,i
COc1ccc(C(=O)c2sc(Nc3ccccc3)nc2C)cc1,?,-1%,i,?,-18%,i
CCN(CC)S(=O)(=O)c1ccc2c(c1)N(CC(=O)NCCCN1CCN(c3cc(Cl)ccc3C)CC1)C(=O)CO2,.,.,13µM*,.,.,?
CCCCc1c(CCC)c(=N)c2ccccc2n1C,?,12%,i,21µM*,-15%,?
COc1cc(/C=N/NC(=O)c2cccc(C)c2)ccc1OCC(=O)Nc1ccccc1,-1%,-11%,i,-13%,-5%,i

# High-throughput results deposited in PubChem by National Center for Advancing Translational Sciences (NCATS).
